# Data reported in PubChem BioAssay (NCATS).
# Values without a mark were called inactive. Inconclusive results are not listed. Entries that show only a call come without a potency. Activity calls are given as the source filed them. Calls come from the whole dose curve; as a rule, active = well fitted inhibition curve with a large enough effect; inconclusive = small, poorly fitted or top-dose-only effect; inactive = flat fitted curve, though single readings scatter.
# Assays:
# [1] = biological target: Glutathione peroxidase 1 (Homo sapiens) (UniProt P07203); experiment: Primary qHTS Assay for Inhibitors of Recombinant Selenoprotein Glutathione Peroxidase 1 (GPX1) (AID 1845191); note: nearly all actives have a fitted effect of over 65% in size
# Chain of Glutathione peroxidase 1 (Homo sapiens) (P07203 whole entry, looked up): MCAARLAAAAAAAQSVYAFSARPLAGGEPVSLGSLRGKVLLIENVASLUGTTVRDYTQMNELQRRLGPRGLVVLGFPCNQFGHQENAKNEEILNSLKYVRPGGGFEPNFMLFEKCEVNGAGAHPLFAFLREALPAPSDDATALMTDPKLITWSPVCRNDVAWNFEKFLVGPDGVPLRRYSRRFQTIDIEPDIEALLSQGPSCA
# Method in brief: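 10 nM GPX1 + cpd, 30 min RT; start w/ 1 mM GSH, 0.5 mM cumene hydroperoxide, 0.5 mM NADPH, 100 nM GR, 0.01% BSA; buffer 50 mM Tris-HCl pH 7.5, 2 mM EDTA, 150 mM NaCl; Fl 340/450, 0 & 15 min.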
# [2] = biological target: Phospholipid hydroperoxide glutathione peroxidase GPX4 (Homo sapiens) (UniProt P36969); experiment: Primary qHTS Assay for Inhibitors of Recombinant Selenoprotein Glutathione Peroxidase 4 (GPX4) (AID 1845192); note: nearly all actives have a fitted effect of over 65% in size; for activity change, negative = inhibition: series mostly up to about 50 µM
# Chain of Phospholipid hydroperoxide glutathione peroxidase GPX4 (Homo sapiens) (P36969 whole entry, looked up): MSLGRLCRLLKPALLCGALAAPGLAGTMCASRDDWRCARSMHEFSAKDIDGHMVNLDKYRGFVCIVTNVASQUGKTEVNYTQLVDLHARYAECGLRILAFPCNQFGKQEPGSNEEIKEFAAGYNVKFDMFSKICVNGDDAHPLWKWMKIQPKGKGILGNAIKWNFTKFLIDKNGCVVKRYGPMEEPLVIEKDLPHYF
# Method in brief: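 NADPH consumption, followed by fluorescence at 340/450 nm between 0 and 15 min, reports GPX4 activity via coupled glutathione reductase (100 nM). Enzyme 200 nM was pre-exposed to compound 30 min; 0.5 mM cumene hydroperoxide and 1 mM GSH served as substrates.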
# [3] = biological target: Luciferin 4-monooxygenase (Photinus pyralis) (UniProt P08659); experiment: Primary firefly luciferase (FLuc) qHTS assay for identification of artifact compounds. (AID 1845220); note: nearly all actives have a fitted effect of over 60% in size; note: potency is the fitted concentration of half-maximal effect; for activity change, negative = inhibition: series mostly up to about 54 µM
# Method in brief: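 Cell-free, 1536-well qHTS. Buffer pH 7.6 with 0.01% Tween-20 and 0.05% BSA; 10 uM D-luciferin, 10 uM ATP; 10 nM P. pyralis luciferase; luminescence after 5 min.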
Structure (SMILES),Potency [1],Potency [2],Potency [3],"activity change, negative = inhibition [3]",outcome [3]
CC(=O)OC1CC2(C)C(CCC(C)C23Cc2c(O)cc4c(c2O3)CNC4=O)C(C)(C)C1O (centres undefined),inactive,inactive,inactive,,
O=C(COCC(=O)N1CCN(C(c2ccccc2)c2ccccc2)CC1)Nc1ccc(Cl)cc1C(=O)O,inactive,inactive,inactive,,
C=C1CCC2[C@](C)(CO)CCC[C@@]2(C)[C@@H]1CCC1=CCOC1=O (some centres undefined),inactive,inactive,inactive,,
CO[C@@H]1[C@]2(O)C(=O)N3/C=C\C(C)(C)c4[nH]c5ccccc5c4/C=C\3C(=O)N2[C@]23[C@H](CO)C(C)(C)N2c2ccccc2[C@]13O,inactive,inactive,inactive,,
O=C(O)c1ccnc(-c2cc(C(=O)NCCc3ccccc3)ccn2)c1,inactive,inactive,inactive,,
C[C@@H]1O[C@@H](O[C@H]2[C@H](OC(=O)[C@]34CCC(C)(C)C[C@H]3C3=CCC5[C@@]6(C)CC[C@H](O[C@@H]7O[C@H](CO[C@@H]8OC[C@H](O)[C@H](O)[C@H]8O)[C@@H](O)[C@H](O)[C@H]7O)C(C)(C)C6CC[C@@]5(C)[C@]3(C)C[C@H]4O)OC[C@@H](O)[C@@H]2O)[C@H](O)[C@H](O[C@@H]2OC[C@](O)(CO)[C@H]2O)[C@H]1O[C@@H]1OC[C@H](O)[C@H](O[C@@H]2OC[C@@H](O)[C@H](O)[C@H]2O)[C@H]1O (some centres undefined),inactive,inactive,,-1.94% [at 11.6 µM],
CCC12CCCN3CCc4c(n(c5ccccc45)C(O)C1)C32 (centres undefined),inactive,inactive,inactive,,
C/C=C(\C)C1C(C)=CC2CCC(OS(=O)(=O)O)C(C)C2C1/C=C/C=C/C(=O)O (centres undefined),inactive,inactive,inactive,,
COc1cc(C2Oc3c(OC)cc(CCCO)cc3C2CO)ccc1O (centres undefined),inactive,inactive,inactive,,
Cn1cc(-c2c[nH]c3ncnc(N4CCOCC4)c23)cn1,inactive,inactive,inactive,,
C=C(CCO[C@@H]1O[C@H](CO)[C@@H](O)[C@H](O)[C@H]1O)C(=O)O,inactive,inactive,inactive,,
CC1=CC(=O)[C@]2(O[C@@H]3O[C@@H](C)[C@H](O)[C@@H](O)[C@H]3O)C=CO[C@@H](O[C@@H]3O[C@H](CO)[C@@H](O)[C@H](O)[C@H]3O)[C@H]12,inactive,inactive,inactive,,
C[C@]12CCC[C@](C)(C(=O)O)C1CCC13CC(CO)C(CCC12)C3 (some centres undefined),inactive,inactive,inactive,,
CC(C)(CC(=O)N1CCCC1)NCC(=O)N1C[C@@H](F)C[C@H]1C#N,inactive,inactive,inactive,,
C=C1C(O)C(O)C2(CC3C(C)=CCC4C(C)(C(=O)O)CCCC34C)OC2C1O (centres undefined),inactive,inactive,inactive,,
O=C(O)C[C@H]1CCC(=O)[C@@H]1C/C=C\CCO,inactive,inactive,inactive,,
C[C@@H]1O[C@@H](O[C@H]2[C@H](O[C@H]3[C@H](O[C@H]4CC[C@@]5(C)C(CC[C@]6(C)C5CC=C5[C@@H]7CC(C)(C)C[C@@H](O)[C@]7(C)CC[C@]56C)[C@@]4(C)CO)O[C@H](C(=O)O)[C@@H](O)[C@@H]3O)O[C@H](C(=O)O)[C@H](O)[C@@H]2O)[C@H](O)[C@H](O)[C@H]1O (some centres undefined),inactive,inactive,,0.9% [at 11.6 µM],
C[C@H]1[C@@H](O)[C@H](O)C2[C@]3(C)C([C@@H](O)[C@H]4OC(=O)[C@@H]1[C@@]24C)[C@](C)(O)C=C[C@H]3O[C@@H]1O[C@H](CO)[C@@H](O)[C@H](O)[C@H]1O (some centres undefined),inactive,inactive,inactive,,
CC1=C2CC3C(CCC3(C)O)C(C)(O)CC2OC1=O (centres undefined),inactive,inactive,inactive,,
CC(=O)OC1CC2C(C)(C)C(=O)C=CC2(C)C2CC(=O)C3=C(CCC3C3=CC(O)OC3=O)C12C (centres undefined),inactive,inactive,inactive,,
COC(=O)C(CC1(O)c2ccccc2N2C(=O)C(C)(C)N(O)C21)n1cnc2ccccc2c1=O (centres undefined),inactive,inactive,inactive,,
COc1cc(C(=O)OC[C@@]2(O)CO[C@@H](O[C@H]3[C@H](Oc4ccc(O)cc4)O[C@H](CO)[C@@H](O)[C@@H]3O)[C@@H]2O)cc(OC)c1O,inactive,inactive,inactive,,
Cc1occc(=O)c1O[C@@H]1O[C@H](COC(=O)CC(C)(O)CC(=O)O)[C@@H](O)[C@H](O)[C@H]1O (some centres undefined),inactive,inactive,inactive,,
C/C=C1/[C@H](O[C@@H]2O[C@H](CO)[C@@H](O)[C@H](O)[C@H]2O)OC=C(C(=O)OC)[C@H]1CC(=O)OCCc1ccc(OC(=O)C[C@@H]2C(C(=O)OC)=CO[C@@H](O[C@@H]3O[C@H](CO)[C@@H](O)[C@H](O)[C@H]3O)/C2=C/C)cc1,inactive,inactive,,2.52% [at 11.6 µM],
Cc1ccc(-c2c(-c3nn(C)c4ncnc(N5CCC(N6CCCCC6)C5)c34)cnn2C)cc1 (centres undefined),inactive,inactive,inactive,,
COc1cc(C2OCC3(O)C(c4ccc(O[C@@H]5O[C@H](CO)[C@@H](O)[C@H](O)[C@H]5O)c(OC)c4)OCC23O)ccc1O (some centres undefined),inactive,inactive,inactive,,
COC(=O)C1=CO[C@@H](O[C@@H]2O[C@H](CO)[C@@H](O)[C@H](O)[C@H]2O)[C@@H]2[C@@H](C(=O)O)CC[C@H]12,inactive,inactive,inactive,,

Structure (SMILES),Potency [1],Potency [2],Potency [3],"activity change, negative = inhibition [3]",outcome [3]
COc1ccc(-n2c(=O)[nH]c3cc(C(=O)NCc4ccc(Cl)cc4)sc3c2=O)nc1OC,inactive,inactive,inactive,,
COc1cccc(CN(C(=O)CC(C)(C)C)C2CC(C(=O)N3CCNCC3)N(Cc3ccc4c(c3)OCO4)C2)c1 (centres undefined),inactive,inactive,inactive,,
CC(O)C/C=C/C=C/C(=O)OC1C=C2COC(=O)C2(O)C2(C)CCCC(C)(C)C12 (centres undefined),inactive,inactive,inactive,,
O=C1C(Cl)=C(N2CCOCC2)C(=O)N1c1ccc(Cl)c(Cl)c1,inactive,inactive,inactive,,
CC1(C)C[C@H](O)C[C@@]2(C)[C@H]1[C@H](O)C=C1COC(=O)[C@@]12O,inactive,inactive,inactive,,
C[C@H]1CC(=O)C2=C(C1)C(O)C(O)[C@@]1(O)[C@H]2C(=O)c2cccc(O)c2[C@@H]1O (some centres undefined),inactive,inactive,inactive,,
COc1cc2c(cc1OC)N1C(=O)C[C@@]34C=CC[N@+]5([O-])CC[C@H]2[C@H](CC3)[C@@]145,inactive,inactive,inactive,,
CC(=O)O[C@@H]1C(O)C[C@@]2(C)C(CC[C@@H](C)C23Cc2c(O)cc4c(c2O3)CNC4=O)C1(C)C (some centres undefined),inactive,inactive,inactive,,
CC(C)[C@@](O)(c1ccc2cc(OC(F)F)c(OC(F)F)cc2c1)c1cn[nH]n1,inactive,inactive,inactive,,
CCN1CCN(C(=O)N[C@@H](C(=O)N[C@@H]2C(=O)N3[C@@H]2SC(C)(C)[C@@H]3C(=O)O)c2ccccc2)C(=O)C1=O,inactive,inactive,inactive,,
COc1cc(CCCO)ccc1O[C@@H]1O[C@H](CO)[C@@H](O)[C@H](O)[C@H]1O,inactive,inactive,inactive,,
O=C(Nc1cc(-c2ccccc2)nn1-c1ccccc1F)c1ccc([N+](=O)[O-])cc1,inactive,inactive,inactive,,
C=C1CC[C@]2(C(=O)O[C@@H]3O[C@H](CO)[C@@H](O)[C@H](O)[C@H]3O)CC[C@]3(C)C(=CCC4[C@@]5(C)C[C@H](O)[C@@H](O[C@@H]6O[C@H](C(=O)O)[C@@H](O)[C@H](O)[C@H]6O)[C@](C)(C=O)C5CC[C@]43C)C2C1 (some centres undefined),inactive,inactive,,,inactive [at 11.6 µM]
Cc1oc(S(=O)(=O)N2CCCCC2)cc1NC(=O)Nc1ccccc1,inactive,inactive,inactive,,
CC1=C2CC(O)(C(C)(C)O)C(O[C@@H]3O[C@H](CO)[C@@H](O)[C@H](O)[C@H]3O)CC(C)C2CC1=O (some centres undefined),inactive,inactive,inactive,,
C=CC(C)(CC/C=C(\C)C(=O)OC[C@H]1O[C@@H](OC(C)(C=C)CC/C=C(\C)C(=O)O[C@H]2[C@H](O)[C@@H](O)[C@H](OC(C)(C=C)CC/C=C(\C)C(=O)O)O[C@@H]2CO)[C@H](O)[C@@H](O)[C@@H]1O)O[C@@H]1O[C@H](CO)[C@@H](O)[C@H](O)[C@H]1O (some centres undefined),inactive,inactive,,,inactive [at 11.6 µM]
O=C(O)Cc1cn([C@@H]2OC[C@@H](O[C@@H]3O[C@H](CO)[C@@H](O)[C@H](O)[C@H]3O)[C@H](O)[C@H]2O[C@@H]2O[C@H](CO)[C@@H](O)[C@H](O)[C@H]2O)c2ccccc12,inactive,inactive,inactive,,
Cc1ccccc1-c1cc(N2CCN(C)CC2)ncc1N(C)C(=O)C(C)(C)c1cc(C(F)(F)F)cc(C(F)(F)F)c1,inactive,inactive,inactive,,
C=C1CC23CC(=O)C4C(CO)(CO)CCCC4(C)C2CCC1C3 (centres undefined),inactive,inactive,inactive,,
COc1cc2c(cc1O)CC(O)(CO)C(CO)C2c1ccc(OC2OC(CO)C(O)C(O)C2O)c(OC)c1 (centres undefined),inactive,inactive,inactive,,
C=C1C[C@H](O)[C@@H](O)[C@@]2(C)C1[C@@H](O)[C@H]1OC(=O)C3[C@@H](C)[C@@H](O)[C@H](O)C2[C@]31C (some centres undefined),inactive,inactive,inactive,,
FC(F)(F)c1nnc2c(Sc3ccccc3)nc3ccc(Cl)cc3n12,inactive,inactive,inactive,,
Cn1cc(CCn2cnc(-c3cnn(C)c3)c2-c2ccc(C#N)cc2)cn1,inactive,inactive,inactive,,
CC1(C)CC=C(C#Cc2ccccc2)c2cc(/C=C/c3ccc(C(=O)O)cc3)ccc21,inactive,inactive,10.7 µM (active),,
CC12CC(O)C(O)C=C1c1cc(O)cc(O)c1C(=O)O2 (centres undefined),inactive,inactive,inactive,,
CN(C)CC(c1ccc(O)cc1)C1(O)CCCCC1 (centres undefined),inactive,inactive,inactive,,
